Bioassay records deposited in PubChem by National Center for Advancing Translational Sciences (NCATS).
The list is not random: actives were taken first. Their share in the collection is about 4.6%.
TRb-SRC2 inh = inhibitors of human thyroid hormone receptor beta-SRC2 interaction. P10828. TRbeta-SRC2 peptide binding, fluorescence polarization; receptor liganded with 1 µM T3. Potency, µM (highest dose often 106 µM), for inactives: top-dose activity change, negative = inhibition, usual class: inhibitors. 280,000 tested, 0.065% active. AID 1469;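 also: potency is read from the fitted curve at half-maximal effect; plate controls were bound peptide for no effect and peptide without receptor for full effect; nearly all actives have a fitted effect of over 50% in size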
Target sequence (P10828 whole entry, looked up): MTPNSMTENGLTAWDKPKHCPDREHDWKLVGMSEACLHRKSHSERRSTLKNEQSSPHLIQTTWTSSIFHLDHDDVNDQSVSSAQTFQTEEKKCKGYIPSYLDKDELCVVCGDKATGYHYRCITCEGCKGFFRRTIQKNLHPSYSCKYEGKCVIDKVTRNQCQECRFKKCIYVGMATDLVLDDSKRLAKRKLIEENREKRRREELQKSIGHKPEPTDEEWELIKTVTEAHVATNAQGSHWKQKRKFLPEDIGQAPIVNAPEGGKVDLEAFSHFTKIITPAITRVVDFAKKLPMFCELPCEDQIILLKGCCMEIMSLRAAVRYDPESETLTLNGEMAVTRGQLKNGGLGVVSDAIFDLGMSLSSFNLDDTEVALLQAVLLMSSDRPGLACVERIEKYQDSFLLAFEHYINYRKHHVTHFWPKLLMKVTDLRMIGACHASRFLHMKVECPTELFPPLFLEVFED
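Fluorescence polarization of 20 nM Texas Red SRC2 peptide with 0.6 uM human TRb ligand-binding domain, in Tris buffer with 1uM T3 and 5% DMSO. Incubated 5 hr ambient; normalized to unbound and bound controls.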
PNC assembly inh = blocks assembly of the perinucleolar compartment; PC3M PTB-GFP, PNC prevalence imaging, 16 h; active compounds read low; AID 2417; activity change (PNC), negative = inhibition, % at 10 µM; 140,000 tested, 3.1% active;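 active = readout at or below -70, meaning at least 70% loss of cells showing the perinucleolar compartment, a nuclear body marking cancer cells; inconclusive = readout between -30 and a set limit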;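 also: plate controls were DMSO wells for no effect and camptothecin positive control wells for full effect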
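Compounds are pinned in duplicate onto adhered PC3M cells stably expressing GFP-tagged PTB and incubated 16 h at 37 C. Cells are then fixed, nuclei stained with Hoechst, and PNC-positive cells counted.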
Tau fluor counter = counter-screen for tau fibril formation inhibitors | tau K18 P301L Alexa594 fluorescence, heparin fibrillization | Potency, µM (highest dose often 57.7 µM), for the others: top-dose activity change, negative = decrease | 280,000 tested, 0.93% active | AID 1463; also: potency is read from the fitted curve at half-maximal effect; nearly all actives have a fitted effect of over 55% in size
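Human K18 P301L tau (15 uM unlabeled plus 0.24 uM Alexa 594-labeled, final) in 100 mM sodium acetate pH 7 was mixed with compound and 20 uM heparin and incubated 6 hr at 37 C.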
Tau fibril FP = inhibitors of human tau fibril formation. Potency, µM (doses to about 57.7 µM), inactives show top-dose activity, negative = inhibition, most hits filed as inhibitors. 280,000 tested, 0.39% active. P10636. K18 P301L tau heparin fibrillization, Alexa594 FP, 6 h; also: potency is read from the fitted curve at half-maximal effect; nearly all actives have a fitted effect of over 55% in size
Target sequence (P10636 561-689 P618L limits assumed): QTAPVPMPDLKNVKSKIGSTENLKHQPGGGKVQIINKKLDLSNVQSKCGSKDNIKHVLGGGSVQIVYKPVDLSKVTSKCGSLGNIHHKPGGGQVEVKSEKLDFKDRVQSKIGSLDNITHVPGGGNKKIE
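Heparin (20 uM) drove fibril formation of recombinant tau K18 P301L, 15 uM unlabeled with 0.24 uM Alexa 594 label, for 6 hr at 37 C in 100 mM sodium acetate pH 7. Fluorescence polarization (555/632 nm) read 1 hr after 30 uM ThT.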
TexasRed fluor = alters Texas Red total fluorescence, flagging assay interference | TRb/SRC2 Texas Red total fluorescence interference | Potency, µM (highest dose often 106 µM), without a hit: at the top dose fluorescence change, negative = quenching | 280,000 tested, 0.29% active; active = well fitted curve in either direction with a large enough effect; inconclusive = small, poorly fitted or top-dose-only effect; also: potency is read from the fitted curve at half-maximal effect
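Human TRb ligand-binding domain at 0.6 uM with 20 nM Texas Red SRC2 peptide in Tris buffer containing 1 uM T3 and 5% DMSO, incubated with compound 5 h at ambient temperature. Total fluorescence (555/632 nm) calculated as parallel + 2 × perpendicular.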
Tau ThT inhib = inhibitors of human tau fibril formation, thioflavin T binding | recombinant tau K18 P301L (four-repeat tau fragment), heparin-induced fibrillization, ThT fluorescence | Potency, µM (series often up to 57.4 µM), without a hit: at the top dose activity, negative = inhibition, usual class: inhibitors | 270,000 tested, 2.1% active; also: potency is read from the fitted curve at half-maximal effect; nearly all actives have a fitted effect of over 55% in size
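Tau K18 P301L fragment (15 uM unlabeled plus 0.24 uM Alexa 594-labeled) in 100 mM sodium acetate pH 7 with compound, fibrillization induced by 20 uM heparin for 6 hr at 37 C. Thioflavin T (30 uM) added, fluorescence read after 1 hr (ex 450, em 510 nm).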
Numbers without * were called inactive; ? = inconclusive; nt = no result given; [ ] = remark or other dose. Unless noted, calls follow the shape of the dose curve; as a rule, active = well fitted curve in the direction sought with a large enough effect; inconclusive = small, poorly fitted or top-dose-only effect, or another doubt; inactive = no such curve, though single readings can be large; an effect the other way counts as inactive or inconclusive. Unless noted, % is scaled to controls: 0 for no effect and ±100 for the full control effect.

SMILES	TRb-SRC2 inh	PNC assembly inh	Tau fluor counter	Tau fibril FP	TexasRed fluor	Tau ThT inhib
COc1ccc(NC(=O)CSc2nc(-c3ccco3)cc(C(F)(F)F)n2)cc1	1%	nt	4%	?	?	8%
CS(=O)(=O)N(CC(=O)NCCc1ccccc1)c1cccc([N+](=O)[O-])c1	-4%	nt	-5%	1%	-2%	4%
CCC(=O)Nc1cnc(NC(=O)c2cccc(F)c2)cc1C	-4%	-100*	4%	5%	-4%	4%
O=C(CSc1nc(-c2ccc(F)cc2)[nH]c1-c1ccc(F)cc1)Nc1ccc2c(c1)OCO2	10%	nt	?	?	-2%	?
COc1cc(/C=C2\S/C(=N/S(=O)(=O)c3ccc(C)cc3)NC2=O)c([N+](=O)[O-])cc1OC	7%	?	?	?	-20%	14µM*
CNC1=CC(=O)CC(c2ccccc2)C1 (stereo not drawn)	-4%	nt	4%	-7%	-1%	2%
Cc1cc(C)c2nc(Cl)c(CN(Cc3ccco3)C(=O)Nc3ccccc3C)cc2c1	6%	-90*	-3%	2%	0%	0%
CSc1ccc(CCNC(=O)c2ccc(CS(=O)(=O)c3ccc(Br)cc3)o2)cc1	-1%	nt	-8%	14%	-29%	-4%
O=C(Cn1cnc2cc([N+](=O)[O-])ccc2c1=O)Nc1ccc(Br)cc1	-1%	nt	-25%	10%	-2%	-20%
NC(=O)Nc1ccc(Nc2ccccc2)cc1	6%	nt	?	3%	4%	?
COc1ccc(OC)c(N2C(=O)C(Cl)=C(N3CCOCC3)C2=O)c1	4%	24	?	25µM*	-5%	14µM*
COC(=O)C1=C(C)N(Cc2ccc(C)cc2)C(=O)/C1=C\c1cc(OC)c(OC)c(OC)c1	8%	25	-16%	-8%	-2%	?
c1ccc(Nc2ccccn2)cc1	6%	?	-7%	7%	-6%	-8%
O=C(Nc1cccc2c1CCCC2)N1CCOc2ccc(Cl)cc21	-1%	nt	-11%	0%	-5%	-2%
Cc1cccc(OCC(=O)Nc2nc3ccc([N+](=O)[O-])cc3s2)c1	5%	?	?	-10%	0%	2µM*
O=C(Cc1ccc(Cl)cc1)NCc1ccccc1Cl	1%	nt	-8%	-5%	-2%	-4%
O=C(/C=C/c1c(F)cccc1Cl)Nc1ncccn1	-3%	-10	7%	6%	1%	-1%
CC1=NN(c2ccccc2)C(=O)/C1=C/c1cn(C)c2ccccc12	4%	nt	?	8%	-1%	2.8µM*
c1coc(-c2nc3ccccc3nc2-c2ccco2)c1	4%	10	?	?	-29%	16µM*
O=[N+]([O-])c1ccc(N2CCCCC2)cc1	-6%	nt	-19%	-8%	-3%	8.9µM*
CC(=O)Oc1ccc2c(=O)c(N3C(=O)c4ccccc4C3=O)c(C)oc2c1	5%[53 µM]	-91*	9%	-4%	-2%[53 µM]	?
CCn1c(=O)c(=O)[nH]c2cc(C(=O)N3CCN(c4ccccc4F)CC3)ccc21	14%	?	0%	7%	45µM*[fluorescent]	-7%
Fc1cnc(N/N=C/c2ccc(-c3ccc(Br)cc3)o2)nc1N1CCOCC1	-4%	nt	13µM*[quencher]	-5%	-3%	10µM*
Oc1ccc2ccccc2c1/C=N/c1nccs1	35µM*	37	-8%	-14%	?	?
O=C(Nc1ccc(Cl)cc1)Nc1cccc2nsnc12	-2%	nt	?	14µM*	2%	?
SMILES	TRb-SRC2 inh	PNC assembly inh	Tau fluor counter	Tau fibril FP	TexasRed fluor	Tau ThT inhib
Cn1cc(C(=O)N/N=C/c2ccc(Br)c([N+](=O)[O-])c2)c2ccccc21	-2%	nt	14µM*[quencher]	?	-2%	nt
O=C(Nc1cccc(-c2csc(Nc3cccc(C(F)(F)F)c3)n2)c1)c1ccccc1	1%	nt	8.9µM*[quencher]	-4%	-2%	?
CC(=O)Nc1ccc(NS(=O)(=O)c2ccc3[nH]c4c(c3c2)CCCCC4)cc1	3%	nt	16µM*[quencher]	-6%	-1%	?
CCn1ncc(C(=O)Nc2cccc(Cl)c2)c1C	-3%	-89*	2%	8%	0%	0%
CCc1cccc(C)c1Nc1c(-c2ccc(N3CCOCC3)cc2)nc2ncccn12	4%	nt	?	8%	-3%	?
Cc1c(NC(=O)/C(C#N)=C/c2ccc(-c3ccc(Cl)c(Cl)c3)o2)c(=O)n(-c2ccccc2)n1C	8%	19	-17%	8%	-5%	16µM*
CCOC(=O)c1ccc(-c2ccc(/C=C(\C#N)c3nc4ccc(C)cc4[nH]3)o2)cc1	3%	nt	-18%	-1%	-5%	-5%
O=C(CNC(=O)/C=C/c1ccccc1)N=Nc1c(O)n(Cc2ccccc2)c2ccccc12	7%	-8	-29%	-15%	-1%	?
O=C(NNc1c(Cl)cccc1Cl)C1CCC1	0%	nt	8%	2%	-4%	3%
Cc1ccc(-c2csc(N(C)C(=O)c3c(C)nn(-c4ccccc4)c3Cl)n2)cc1	-12%	-99*	-19%	?	-8%	-10%
COc1cc(Nc2ccccc2Cl)c([N+](=O)[O-])nc1[N+](=O)[O-]	-2%	-92*	-18%	3%	-5%	?
COc1ccc(C(=O)Nc2ccc3nc(N4CCCCC4)cc(C)c3c2)c(OC)c1	11%	-21	?	7%	1%	?
COc1ccc(C2=C(C)C(=O)N(Cc3ccc(C(=O)NCc4cccc(C)c4)cc3)S2(=O)=O)cc1	-24%	nt	-19%	-4%	158µM*[quencher]	-4%
COc1ccc(CNC(=O)CCCN2C(=O)c3cccnc3Oc3ccc(Cl)cc32)cc1	4%	nt	-10%	-1%	6%	-3%
CCN(CC)S(=O)(=O)c1ccc(N2CCN(CCO)CC2)nc1	5%	25	-4%	8%	2%	-5%
Cn1c(=O)c2c(nc(SCC(=O)OCc3ccccc3)n2C)n(C)c1=O	1%	-96*	-1%	1%	-3%	-3%
C=CCN(CC=C)C(=O)C1CC(=O)N(c2ccc(Br)cc2)C1 (stereo not drawn)	-25%	16	-4%	-2%	2%	-3%
O=C(Nc1nnc(S(=O)(=O)N2CCCC2)s1)c1ccccc1Cl	-5%	nt	?	10%	2%	3.5µM*
